Inconclusive results are not listed. Entries that show only a call come without a potency. Calls of active or inactive are those of the source. Calls come from the whole dose curve; as a rule, active = well fitted inhibition curve with a large enough effect; inconclusive = small, poorly fitted or top-dose-only effect; inactive = flat fitted curve, though single readings scatter.
Potency is the fitted concentration of half-maximal effect.

This assay is described as follows: qHTS to identify inhibitors of the type 1 interferon - major histocompatibility complex class I in skeletal muscle: primary screen against the NCATS LOPAC collection (AID 1347405).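 Note: lytic HiBiT luminescence reporting HLA-B protein level.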 As to conditions: iHSKM muscle cells, IFN-b-induced MHC-I HiBiT luminescence, 24 h; series mostly up to 45.9 µM. The text has this: Assay Submitter (PI): Travis B. Kinder Ph.D. & James Inglese Ph.D.
Assay Development and Screening Technology Laboratory (ADST)
National Center for Advancing Translational Sciences (NCATS), Rockville, MD
National Institute of Health (NIH), Bethesda, Maryland
Idiopathic inflammatory myopathies, collectively referred to as myositis, are a group of rare autoimmune diseases characterized by skeletal muscle inflammation, weakness, and usually accompanied by systemic pathologies of the skin, lungs, or vasculature. Current immunosuppressive therapies and glucocorticoids are often not curative and are accompanied by harsh side effects, especially in children with juvenile myositis. We initiated a drug repurposing and development program to identify more targeted, less toxic therapeutics to treat myositis. Although its cause is not known, muscle from a subset of patients have an abundance of the inflammatory type 1 interferon (IFN) and a down-stream product major histocompatibility complex class I (MHC class I), which are both thought to contribute to damage and weakness. We conducted quantitative high throughput screening on 6,576 compounds (4,679 unique) through a series of cell-based assays to identify those that inhibit the IFN-stimulated expression of MHC class I in muscle precursor cells (myoblasts). The compound identification and evaluation strategy utilized a primary screen with reporter-tagged MHC class I in genome-engineered myoblasts, ATP content counter screen for viability, HLA-ABC immunofluorescence secondary screen, and HLA-B RT-qPCR tertiary screen.
The primary screen utilized CRISPR/Cas9 genome-engineering of immortalized human myoblasts, C25cl48, where a pro-luminescent reporter HiBit was fused to the C-terminus of endogenous MHC class I allele HLA-B*08:01 (HLA-B HiBit myoblasts). HiBit is an 11 amino acid fragment of NanoLuc luminescent reporter (Promega Corporation), and when complexed to the larger LgBit fragment, the reconstituted enzyme produces light in the presence of furimazine substrate (Schwinn et al., 2018). Briefly, HLA-B HiBit myoblasts were plated into 1536-well plates, treated with 4.0 ng/ml human IFN-beta and 1,280 compounds from the Library of Pharmacologically Active Compounds 1280 library (LOPAC1280, Sigma Aldrich) in a 7-point, 1:4.3 titration with a high final concentration of 46 uM. After 24 hrs of treatment, cells were assayed by Nano-Glo HiBiT Lytic Detection System (Promega) and luminescence measured by a ViewLux 1430 Ultra HTS (Perkin Elmer).
Schwinn MK, Machleidt T, Zimmerman K, Eggers CT, Dixon AS, Hurst R, Hall MP, Encell LP, Binkowski BF, Wood K V. 2018. CRISPR-Mediated Tagging of Endogenous Proteins with a Luminescent Peptide. ACS Chem Biol 13:467-474. doi:10.1021/acschembio.7b00549
PROTOCOL TABLE (as described by Inglese et al., 2007)
SEQUENCE No. (e.g., 1, 2, 3, etc.); […] (e.g., Cells, Incubation, Reagent, etc.); VALUE; DESCRIPTION
1a; Cells; 5 uL; Use a Multidrop Combi (Thermo Scientific) to seed 350 cells/well into nine Greiner 1536 well white/solid bottom, high base, TC plates in 5 ul/well of iHSKM growth medium (GM) without dexamethasone into columns 1+2. Add metal lids with gas-exchange holes
1b; Cells; 5 uL; Use a Multidrop Combi (Thermo Scientific) to seed 350 cells/well into nine Greiner 1536 well white/solid bottom, high base, TC plates in 5 ul/well of iHSKM GM without dexamethasone + 4 ng/ml IFN-b into columns 3 - 48. Add metal lids with gas-exchange holes
2; Incubate; 1 hr; Incubate at 37 C, 5% CO2, 95% RH
3; Compounds; 23 nl; Use Pin Tool (Wako) to transfer DMSO control, ruxolitinib IFN-b inhibitor control [High Concentration = 80 uM final, 16-pt, 1:2 in duplicate], and library compounds in DMSO
4; Incubate; 24 hrs; Incubate at 37 C, 5% CO2, 95% RH
5; Dispense; 2.5 ul; Use BioRAPTR FRD (Beckman Coulter) to add HiBit lytic reagent
6; Incubate; 10 min; Incubate in the dark at ambient temperature for lysis
[…]
For orientation: In qHTS, concentration-response curves come from the screen itself.
Turning to `CC(C)N(CCC(=O)c1ccc2ccccc2c1)Cc1ccccc1`, the Potency was 12.6 µM (active).

Turning to `Clc1ccc2c(c1)N=C(N1CCNCC1)c1ccccc1N2`, the Potency entry was “inactive”.

As to `COC(=O)C1=CO[C@@H](O)[C@@H]2C(CO)=CC[C@H]12`, the Potency entry is “inactive”.

`NC(N)=NCCCCN=C(N)N`: the Potency result was “inactive”.

As for `COc1ccccc1N1CCN(CCN2C(=O)CC3(CCCC3)CC2=O)CC1`, the Potency entry is “inactive”.

`N[C@@H](Cn1ccc(=O)c(O)c1)C(=O)O`: the Potency entry was “inactive”.

Take `Brc1ccc([C@H]2CN3CCSC3=N2)cc1`: the Potency result is “inactive”.

Turning to `O=C1NC(c2cccc([N+](=O)[O-])c2)=CCN1c1ccccc1O`, the Potency result is “inactive”.

With `CCN(CC)CCNC(=O)c1ccc(NS(C)(=O)=O)cc1`, the Potency result is “inactive”.

As to `C[N+](C)(C)CCO`, the Potency entry is “inactive”.

With `Cc1nn(-c2ccccc2)c(C)c1/C=N/N1CCN(Cc2ccccc2)CC1`, the Potency entry was “inactive”.

As to `CN(C)c1cc2c(Nc3ccc4c(cnn4Cc4ccccc4)c3)ncnc2cn1`, the Potency result is “inactive”.

The values above are taken from PubChem BioAssay (NCATS).
